H9c2 protect: modulators protecting cardiomyocytes from myocardial damage; H9c2 cardiomyocytes, H2O2 injury protection, ATPLite, 2 h; protection from H2O2 cell death, % at 20 µM; actives 0.63% (n = 360,000);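 active = compounds giving at least 50% protection of heart cells from peroxide-induced death in the single-dose screen, raw or plate-pattern-corrected value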;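 note: 0% = DMSO wells with peroxide and 100% = DMSO wells without peroxide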
ALR H2O2 inh: blocks human ALR sulfhydryl oxidase activity; P55789; purified ALR, DTT oxidation, H2O2 HRP-luminol luminescence; inhibition, % (no concentration beside the values); actives 3.8% (n = 290,000); AID 485317;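 active = mean replicate inhibition above about 79%, with every replicate also reaching it, limit read from the data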
Target sequence (P55789 whole entry, looked up): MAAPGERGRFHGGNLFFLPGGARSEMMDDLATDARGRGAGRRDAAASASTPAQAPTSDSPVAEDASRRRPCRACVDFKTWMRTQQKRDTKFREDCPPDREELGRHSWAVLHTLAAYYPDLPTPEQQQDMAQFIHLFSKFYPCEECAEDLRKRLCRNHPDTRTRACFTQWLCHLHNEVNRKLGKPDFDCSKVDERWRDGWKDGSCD
NTR1 agonist: NTR1 (human) agonism; NTR1-U2OS beta-arrestin-GFP spot imaging, agonist mode; activation, % at 20 µM; actives 0.17% (n = 330,000); AID 493036;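 active = activation at or above 40% of the spot to cytoplasm intensity ratio, with at least 20 cells analyzed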;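 note: 0% = DMSO without peptide and 100% = 100 nM NTR1 peptide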
UBC9 SUMO inh: inhibitors of human SUMOylation (UBC9). HTRF SUMOylation assay, SAE1/SAE2 + UBC9, in vitro. actives 0.36% (n = 290,000). inhibition, % at 35 µM; in the data active = inhibition above about 50%, passing the limit was not always enough
Target sequence (P63279 whole entry, looked up): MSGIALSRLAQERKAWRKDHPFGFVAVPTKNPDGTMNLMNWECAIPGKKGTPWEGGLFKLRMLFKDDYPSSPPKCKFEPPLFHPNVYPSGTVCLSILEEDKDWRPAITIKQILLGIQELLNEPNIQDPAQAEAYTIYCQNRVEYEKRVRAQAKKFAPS
* hit, by the source's call; u = inconclusive; x = no result given. An excerpt weighted towards active compounds, which were near 3.9% of everything screened.

SMILES	H9c2 protect	ALR H2O2 inh	NTR1 agonist	UBC9 SUMO inh
COc1ccc(C=NNc2nc3ccccc3s2)cc1	-22	x	x	x
COc1cccc(/C=N\NC(=O)C2C(=O)NCC2c2ccccc2)c1O (stereo not given)	72*	40	2	10
O=C(c1ccc(CS(=O)Cc2ccc(Cl)cc2)o1)N1CCN(c2ccccc2)CC1 (stereo not given)	6	93*	-1	0
CC(=O)Nc1ccc(-n2cc(-c3ccccc3)[nH]c2=S)cc1	0	99*	1	-6
Cc1ccc(NC(=O)CCN2C(=O)OC(C)(C)C2(C)O)cc1 (stereo not given)	6	-2	-1	0
O=C(O)c1cccnc1SCc1ccccc1Cl	1	6	0	7
Cc1cc(SCC(=O)c2ccc(O)c(O)c2)n2nc(C)c(-c3ccccc3)c2n1	71*	96*	8	6
O=C(Nc1ccc(CN2CCOCC2)cc1)c1ccc(-c2cccc([N+](=O)[O-])c2)o1	62*	24	10	-2
COc1ccc(S(=O)(=O)c2ccccc2)cc1NS(=O)(=O)c1cccc(C(=O)O)c1	6	x	-1	x
Cc1ccc(-n2c(N)c(C(=O)N3CCCCC3)sc2=S)cc1	0	8	0	18
O=C(NC(Cc1ccccc1)C(=O)N1CCN(S(=O)(=O)c2ccccc2F)CC1)c1ccccc1 (stereo not given)	9	-18	5	x
O=C(CC1CCCC1)N1CCCC(Nc2ccc(F)cc2)C1 (stereo not given)	-7	99*	-1	8
CC1CC(Nc2ccccc2)c2ccccc2N1C(=O)c1cccnc1 (stereo not given)	3	100*	1	17
O=C(NCc1ccc2c(c1)OCO2)C(C(=O)c1ccccc1)n1cc(Cl)ccc1=O (stereo not given)	4	-4	2	0
O=C(O)COc1ccccc1/C=C1\SC(=O)N(Cc2ccc(F)cc2)C1=O	6	98*	0	16
Cc1ccccc1Nc1c(-c2ccccn2)nc2ccccn12	10	99*	2	-28
Nc1c(C(=O)NCc2ccco2)c2nc3ccccc3nc2n1CCc1ccc(F)cc1	27	-24	9	100*
C/C(=N\Nc1ccc(C(=O)O)cc1)c1ccc(Br)cc1	-2	98*	2	16
COc1ccccc1NC(=O)c1cc(-c2ccc(OC)c(OC)c2)nc2ccccc12	57*	x	6	0
CSCCC(NS(=O)(=O)c1ccc(Cl)cc1)C(=O)OCC(=O)NC1CCCCC1 (stereo not given)	-3	-2	1	15
O=c1c2ccccc2nc(SCc2nc3ccccc3s2)n1Cc1ccco1	-12	87*	3	16
Cc1ccc(NC(=O)NNC(=O)C2CC(c3cccnc3)=NO2)cc1 (stereo not given)	4	10	1	-18
Cc1c(O)nc(SCC(=O)Nc2cccc(C(F)(F)F)c2)n(-c2ccccc2)c1=O	-1	99*	0	8
CCc1nc(SCC(=O)Nc2ccc(C(=O)O)cc2)n[nH]1	21	99*	6	11
Cc1c(CC(=O)N[C@H](C(=O)O)C(C)C)c(=O)oc2cc3c(cc12)CCC(C)(C)O3	6	-6	4	16
SMILES	H9c2 protect	ALR H2O2 inh	NTR1 agonist	UBC9 SUMO inh
COc1ccc(-c2nc(CS(=O)CC(=O)NCc3ccco3)c(C)o2)cc1OC (stereo not given)	15	98*	2	-1
COc1ccc(-c2noc(N3CCC(C(=O)NCCCN4CC(C)CC(C)C4)CC3)n2)cc1 (stereo not given)	-1	-1	2	18
CCOC(=O)c1c(C)[nH]c(C2=NNC(=NC3CC3)SC2)c1C	-17	98*	2	4
COc1cccc(CN2CCC(C(=O)N3CCN(Cc4ccc5c(c4)OCO5)CC3)CC2)c1OC	-4	-2	0	9
Cc1ccnc(N2CCC(C(=O)NNC(=O)c3ccccc3)CC2)n1	-4	0	1	-8
Cn1c(SCc2ccc(Br)cc2)nnc1-c1ccncc1	-2	-17	-1	-4
CCn1cnc2sc(C(=O)N3CCN(c4ccc(OC)cc4)CC3)c(C)c2c1=O	1	81*	1	23
CC1(C)CC(=O)C(C(C2=C(O)CC(C)(C)CC2=O)c2ccc([N+](=O)[O-])cc2)C(=O)C1 (stereo not given)	4	23	-1	2
O=S(=O)(c1ccccc1)N(Cc1nc(-c2ccccc2)no1)C1CCCCC1	-23	-3	2	-11
COC(=O)c1ccc(C)c(NC(=O)CSc2sc3c(O)cc(=O)[nH]c3c2C#N)c1	0	u	0	24
O=C(Nc1cccc([N+](=O)[O-])c1)c1[nH]ncc1Cl	-1	96*	0	0
Oc1ccc(-c2nc3ccc4ccccc4c3c3c2CCC3)cc1O	88*	9	26	-34
COc1ccccc1N1CCN(C(=O)C2CCCN(S(=O)(=O)c3ccc4c(c3)oc(=O)n4C)C2)CC1 (stereo not given)	-10	19	1	15
CCN1C(=O)/C(=C2\SC(=S)N(NC(=O)c3ccccc3O)C2=O)c2ccccc21	2	4	2	-3
CCOC(=O)CSc1nc2sc3c(c2c(=O)n1C1CCCCC1)CCN(C)C3	13	100*	2	12
CCOC(=O)N1CCC(NC(=O)CS(=O)(=O)Cc2nc(-c3cccc(Cl)c3)oc2C)CC1	-5	52	0	2
Cc1cc(NC(=O)CSc2nc3c(c(=O)n2C)SCC3)no1	3	4	0	20
Cc1cc(Br)cc(C=Nc2ccc(N3CCOCC3)cc2)c1O	84*	36	1	x
CN(C)c1ccc(NC(=O)COC(=O)Cn2nnc3ccccc32)cc1	-1	99*	2	-10
COc1cc(C(=O)Nc2nc(OC)c(-c3ccccc3)c(OC)n2)cc(OC)c1OC	70*	-3	2	-1
CS(=O)(=O)Nc1ccccc1C(=O)N1CCN(c2ccccc2)CC1	x	98*	-2	14
Cc1ccccc1CNc1ccc(C(CC(N)=O)NC(=O)c2ccc(Br)cc2)cc1[N+](=O)[O-] (stereo not given)	-6	1	0	40
CC(C)(C)CC(=O)Nc1cccc2c1CCCC2	-5	2	-2	17
Cc1ccc(N/N=C(\C#N)C(=N)N2CCOCC2)cc1	-3	98*	-2	-7
COc1cc(CNc2ccc(C)c(C)c2)cc(OC)c1OC	-4	97*	2	5
SMILES	H9c2 protect	ALR H2O2 inh	NTR1 agonist	UBC9 SUMO inh
Cc1ccc2oc(C(=O)N(Cc3nccn3C)C(C)C)c(C)c2c1	5	-7	0	9
O=C(COC(=O)C12CC3CC(CC(O)(C3)C1)C2)Nc1ccc(Cl)c(S(=O)(=O)N2CCOCC2)c1	-10	-8	0	x
c1ccc(-c2csc(NC3=NCCCCC3)n2)cc1	2	-9	-2	-3
Clc1ccccc1CSC1=NCCN1	-4	x	0	-7
O=C(Nc1ccc2c(c1)nc1n2CCSC1)c1ccco1	-13	99*	1	21
COc1ccccc1NS(=O)(=O)c1cc(NC(=O)CCc2nc3ccccc3c(=O)[nH]2)ccc1C	94*	-2	1	x
N#Cc1c(SCC(=O)Nc2cccc(C(F)(F)F)c2)sc2c(O)cc(=O)[nH]c12	-4	99*	-2	-5
CCN(CC)c1ccc(/C=N/NC(=O)CC(C)C)cc1	-8	99*	5	9

Screening data from PubChem.
